# Test results published in ChEMBL document CHEMBL4513216, “Probing the Open Global Health Chemical Diversity Library for Multistage-Active Starting Points for Next-Generation Antimalarials” (ACS Infect Dis, 2020).
# The whole screen tested about 69,000 compounds, of which about 8,600 (12%) showed an effect of 50% or more. The sample as a whole holds a higher share of strong results than the screen did.
# System: Plasmodium berghei
# Experiment: Screen against P. berghei liver stage (PbLuc), transformed with Luciferase, at 10uM
# Assay type: functional, HepG2
# Conditions: tested at 10 uM
row,Compound,INHIBITION [%]
1,Cc1cc(C)c(CNC(=O)NC2CCOCC2)c(=O)[nH]1,27.7
2,CN(Cc1ccccc1)c1ncccc1CNC1CCCC1,20.4
3,CCc1cnc(C)nc1N1CCC(Cc2cccc(C(=O)O)c2)C1 (stereo not given),47.2
4,CC(C)Cc1noc(CN2CCN(S(C)(=O)=O)CC2)n1,32.78
5,CC(=O)Nc1ncc(S(=O)(=O)Nc2ccc(C)cc2)s1,77.2
6,CC(C)NC(=O)CCNC(=O)c1cnc(Cc2ccc(F)cc2)s1,10.6
7,CCCNC(=O)C1(CC2CC(c3ccccc3OC)=NO2)CCOCC1 (stereo not given),29.2
8,O=C(c1cnn2ccccc12)N1CCCC(OCc2ccccn2)C1 (stereo not given),15.7
9,COCCC(=O)N1C[C@H]2CN(Cc3cccc(C)n3)C(=O)[C@H]2C1,26.6
10,CCc1ccc(CNC(=O)c2ccc(N3CCOC3=O)cc2)s1,78.2
11,COc1ccccc1C(=O)Nc1cc(CC(C)C)nn1C,12.7
12,Cn1cc(CN2CCOC3(CCCN(c4cccc(F)c4)C3)C2)cn1 (stereo not given),73
13,Cc1ccc(SC2CCCC2)c(C(=O)NCCc2n[nH]c(=O)[nH]2)c1,49.9
14,NS(=O)(=O)CCCNC(=O)c1cnc(-c2ccsc2)s1,41.4
15,COc1ccccc1OC1CN(C(=O)c2ccc(C(C)=O)s2)C1,7.3
16,CC(C)N1CCC2(CC1)NC(=O)c1cc(Br)ccc1-n1nnnc12,58.2
17,COc1ccc(F)c(CN2CCCC(O)(CNCc3ccon3)C2=O)c1 (stereo not given),52
18,CC(=O)N1CCCN(C(C(=O)O)c2ccccc2OC(F)(F)F)CC1 (stereo not given),15.2
19,CSCC(=O)N(C)Cc1ccc(N(C)C)cc1,47.4
20,CC(C)CC(=O)NCc1cccc(OCCN(C)C2CCOCC2)c1,71.3
21,CCN(C)C[C@@H]1CN(C(=O)c2cc(-c3ccc(F)cc3)n[nH]2)C[C@@H]1CO,43.9
22,CCOCCC(=O)N(CCC#N)c1ccc(C)c(C)c1,-2.27
23,CC(C)C1SCC(=O)Nc2c1cnn2-c1ccc(Cl)cc1 (stereo not given),78
24,CCOCC1CN(C(=O)[C@H]2CCCO2)Cc2nnn(CC3CC3)c21 (stereo not given in full),57.1

row,Compound,INHIBITION [%]
1,Cc1nc(C(C)C)sc1C(=O)NCCNc1ncccc1C#N,-29.1
2,CC(C)Nc1ncnc2c1CCN(c1cc(C(F)(F)F)ncn1)CC2,60.3
3,CC1CCc2nc(NS(=O)(=O)c3cnn(C)c3)sc2C1 (stereo not given),33.4
4,O=C1NCC[C@]12CN(Cc1nccs1)C[C@H]2c1ccccc1,45.8
5,Cc1cccc2c1NC(c1cnc(C3CCC3)s1)NC2=O (stereo not given),39.3
6,O=C(NC[C@]12COC[C@H]1CN(Cc1nccs1)C2)N1CCCC1,-20.5
7,CCc1nc(C)cn1C(=O)Nc1ccc(F)cc1,78.2
8,O=C(CCOc1ccccc1F)N1CCCC1Cn1cccn1 (stereo not given),29.2
9,C1CCC(CN2Cc3nnn(CC4CC4)c3C(COCC3CC3)C2)C1 (stereo not given),63.3
10,Cn1cccc1C(=O)N1CCc2ncnc(N3CCCC3)c2CC1,48.9
11,CCCC(O)CN1CC(C)(C)CN(C(=O)CCc2ccccc2)CC1=O (stereo not given),20
12,CC(C)n1ccnc1Cn1ccc2ncccc2c1=O,-9.91
13,Cc1nc(C)c(CC(=O)Nc2nc(C)c(C)s2)c(=O)[nH]1,21.1
14,O=C(Cc1ccsc1)N1CCC(Cn2cc(CCO)nn2)CC1,57.1
15,CCC(O)CN1CCN(C(=O)CN(C)c2ccc(Cl)cn2)CC1 (stereo not given),3.03
16,CC(C)c1noc(-c2ccc(N(C)C3CCOCC3)nc2)n1,-61.1
17,CC(C)CN1CCC2(CC1)CC(NS(C)(=O)=O)c1ccccc1O2 (stereo not given),6.55
18,CNCC(=O)N1CCCC1c1cncc(Oc2ccc(F)cc2)n1 (stereo not given),38.2
19,Cc1ccccc1OCCn1cnc2oc(C)c(C(=O)O)c2c1=O,-16.3
20,CN(C)CCN(Cc1ccccn1)C(=O)Nc1cccc(F)c1,18.9
21,CC(C)N1c2sc(-c3ccccc3)nc2CC1C(=O)NC1CCCC1 (stereo not given),57.1
22,Cc1nc(CCNC(=O)C2CC(=O)N(C(C)C)C2)sc1C (stereo not given),22.3
23,CC(C)C(=O)NCc1ccc(N(C)C)cc1,-51.5
24,CCOc1cccc(C(=O)N2CCC3(CC2)[C@H](O)C[C@@H]3OC)c1,-55.1

row,Compound,INHIBITION [%]
1,Cc1nnsc1C(=O)N1CC[C@H](c2ccccc2)[C@@H]2[C@H]1CCCCN2C,70.1
2,CC(C)C1SCC(=O)Nc2c1c(O)nn2C1CCCC1 (stereo not given),1.04
3,CN(Cc1ccncc1)C(=O)NC1CCS(=O)(=O)C1 (stereo not given),-4.12
4,COC1COC2(CCN(Cc3ccc(Cl)cc3)CC2)C1 (stereo not given),19.5
5,COC[C@]1(O)CCN(C2CCN(c3ccc(Cl)cc3)CC2)CC1(C)C,29.4
6,CC(Oc1ccc(F)cc1F)C(=O)N1CCC2(CCCO2)CC1 (stereo not given),14.9
7,COc1ccc(CN2CCC(CO)(Cc3ccc(Cl)cc3)CC2)c(O)c1,31.6
8,COc1ccc(C(CNC(=O)NCc2csc(C)n2)N(C)C)cc1 (stereo not given),23.5
9,CCc1ccc(C(N)c2cccc(S(C)(=O)=O)c2)cc1 (stereo not given),48.1
10,CC(C)n1ccnc1CN1CCCN(C(=O)CN(C)C2CC2)CC1,40
11,Clc1ccc(CN2CCC3(CC2)CC(c2cccnc2)=NO3)cc1,46.6
12,CN(Cc1cccc(O)c1)Cc1cnn(C)c1,10
13,COc1c(C2CCCN2CC(=O)Nc2nccs2)c(C)nn1C (stereo not given),-24.7
14,Cc1cc(N2CCOCC(Cc3ccc4[nH]ccc4c3)C2)ncn1 (stereo not given),67.7
15,O=C(CCn1nc(C(F)(F)F)c(Br)c1C1CC1)NN1CCOCC1,-25.5
16,CCN(CCCc1ccccc1)CC1(C)Cc2c(N)nc(N)nc2O1 (stereo not given),26.8
17,COc1cc(CC2CC(C(N)=O)=NO2)cc2c1OCO2 (stereo not given),16.3
18,O=c1[nH]c2cc(S(=O)(=O)N3CCC(c4ccsc4)CC3)ccc2o1,16.9
19,Cc1nc(N2CCCC2)nc2c1CCN(C(=O)N1CCCC1)CC2,-23.3
20,COc1ccc(Oc2ncccc2F)cc1CN1CCCC1,74.8
21,CC(C)n1nnnc1-c1ccc(NC(=O)C(C)(C)C#N)cc1F,6.09
22,c1cncc(CN2CC[C@H]3O[C@@H](COCC4CCOCC4)CC[C@H]32)c1,33.4
